± gives the standard deviation.
Tested on: MILI (PIWIL2) piRISC loaded with L1MC piRNA (26 nt)
Test: pre-steady-state target cleavage rate (min^-1); guide: L1MC piRNA 5'p-UAACUAAAUACUAUGCAAGCUGUAGG; MIWI and MILI are mouse PIWI proteins and EfPiwi is from a freshwater sponge; tags in brackets are library labels; higher = faster piRNA-guided slicing of the target
Method in brief: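 The pre-steady-state cleavage rate came from a burst-and-steady-state fit to pooled data from three Cleave-'n-Seq trials, in which uncleaved targets were sequenced and normalised to depth and to weakly complementary targets. Each reaction held 0.1 nM transcribed, DNA-blocked target RNA library and 1 nM active affinity-purified piRISC carrying one synthetic guide, with or without 500 nM GTSF1 partner protein, in HEPES–potassium acetate buffer at 33 °C for 0–8 or 0–960 min. k3 was capped at 0.0001 min^-1.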

[1] = auxiliary factor: 500 nM mouse GTSF1
[2] = auxiliary factor: none (no GTSF1)

UCCUGGUACAGCUUGCAUAGUAAAAAGUUA
pre-steady-state target cleavage rate [1]: 0.104 ± 0.024 | pre-steady-state target cleavage rate [2]: 0.00471 ± 0.003

UCCUGGAUGAGCUUGCAUAGUAUUGUAGUUA
pre-steady-state target cleavage rate [1]: 0.0782 ± 0.024 | pre-steady-state target cleavage rate [2]: 0.00469 ± 0.003

UCCUGGAUGAGGUUGCAAAGUAUUUAGUUA
pre-steady-state target cleavage rate [1]: 0.0323 ± 0.0068 | pre-steady-state target cleavage rate [2]: 0.00826 ± 0.0022

UCCUGGAUGUCGUUGCAAAGUAUAUAGUUA
pre-steady-state target cleavage rate [1]: 0.0166 ± 0.0054 | pre-steady-state target cleavage rate [2]: 0.00471 ± 0.0027

UCCUGGAACAGCUUCGUUAGUAUUUAGUUA
pre-steady-state target cleavage rate [1]: 0.181 ± 0.013 | pre-steady-state target cleavage rate [2]: 0.00414 ± 0.0022

UCCUGGAUGUCGAUGCAUAGUAUUUGGUUA
pre-steady-state target cleavage rate [1]: 0.0838 ± 0.016 | pre-steady-state target cleavage rate [2]: 0.00614 ± 0.0029

UCCUGGAUGUCGUUGCAUAGUAUUUAGUA
pre-steady-state target cleavage rate [1]: 0.148 ± 0.022 | pre-steady-state target cleavage rate [2]: 0.00424 ± 0.0026

UCCUGGAUGUCCUUGAUAGUAUUUAGUUA
pre-steady-state target cleavage rate [1]: 0.00551 ± 0.0039 | pre-steady-state target cleavage rate [2]: 0.00337 ± 0.0019

UCCUGGUACAGCUUGCAUAGUAUUAGUUA
pre-steady-state target cleavage rate [1]: 0.327 ± 0.053 | pre-steady-state target cleavage rate [2]: 0.00515 ± 0.003

UCCUGGAUGUGCUUUGCAUAGUAUUUAGUUA
pre-steady-state target cleavage rate [1]: 0.157 ± 0.016 | pre-steady-state target cleavage rate [2]: 0.0132 ± 0.0033

UCCUGGAUGUCGAAGCAUAGUAUAUAGUUA
pre-steady-state target cleavage rate [1]: 0.0508 ± 0.015 | pre-steady-state target cleavage rate [2]: 0.00342 ± 0.0022

UCCUGGAUCAGGAAGCAUAGUAUUUAGUUA
pre-steady-state target cleavage rate [1]: 0.0634 ± 0.0094 | pre-steady-state target cleavage rate [2]: 0.00311 ± 0.0023

UCCUGGUACACCUUGCAUUGUAUUUAGUUA
pre-steady-state target cleavage rate [1]: 0.15 ± 0.041 | pre-steady-state target cleavage rate [2]: 0.00903 ± 0.0041

UCCUGGAUGUCGAUGCAUAGUAUUUAGGUUA
pre-steady-state target cleavage rate [1]: 0.0911 ± 0.016 | pre-steady-state target cleavage rate [2]: 0.00466 ± 0.0031

UCCUCCAACAGCUUGCAUAGUAUUAAGUUA
pre-steady-state target cleavage rate [1]: 0.135 ± 0.021 | pre-steady-state target cleavage rate [2]: 0.0033 ± 0.0024

UCCUGGAACAGCUAGGAUAGUAUUUAGUUA
pre-steady-state target cleavage rate [1]: 0.26 ± 0.016 | pre-steady-state target cleavage rate [2]: 0.00746 ± 0.002

UCCUGGAUGAGCUUGCUAGUAUUUAGUUA
pre-steady-state target cleavage rate [1]: 0.00709 ± 0.0035 | pre-steady-state target cleavage rate [2]: 0.00421 ± 0.0027

UCCUGGAUGUCCUUGCAUUGUAUUAAGUUA
pre-steady-state target cleavage rate [1]: 0.0479 ± 0.012 | pre-steady-state target cleavage rate [2]: 0.00424 ± 0.0019

UCCUGGAUCAGCUUCCUUAGUAUUUAGUUA
pre-steady-state target cleavage rate [1]: 0.122 ± 0.018 | pre-steady-state target cleavage rate [2]: 0.00478 ± 0.0016

UCCUGGAUGUCCUUGGAUAGUAUUAAGUUA
pre-steady-state target cleavage rate [1]: 0.207 ± 0.037 | pre-steady-state target cleavage rate [2]: 0.00484 ± 0.0024

UCCUGGUACAGCUUGGAAAGUAUUUAGUUA
pre-steady-state target cleavage rate [1]: 0.111 ± 0.014 | pre-steady-state target cleavage rate [2]: 0.00903 ± 0.0035

UCCUGGUAACAGCUUGCAUAGUAUUUAGUUA
pre-steady-state target cleavage rate [1]: 0.244 ± 0.02 | pre-steady-state target cleavage rate [2]: 0.016 ± 0.0044

UCCUGGAUGUGCAUGCAUAGUAAUUAGUUA
pre-steady-state target cleavage rate [1]: 0.0501 ± 0.008 | pre-steady-state target cleavage rate [2]: 0.00833 ± 0.002

UCCUGGAUGUCCAUGGAUAGUAUUUAGUUA
pre-steady-state target cleavage rate [1]: 0.0252 ± 0.0073 | pre-steady-state target cleavage rate [2]: 0.00317 ± 0.0025

UCCUGGAUGUCCUAGCAUAGUAUUAAGUUA
pre-steady-state target cleavage rate [1]: 0.0366 ± 0.0077 | pre-steady-state target cleavage rate [2]: 0.00287 ± 0.0022

UCCUGGAUGUCGAAGCAUAGUAUUUAGUUG [g2:g16:cont:t1G]
pre-steady-state target cleavage rate [1]: 0.0225 ± 0.0063 | pre-steady-state target cleavage rate [2]: 0.00543 ± 0.0019

UCCUGGUACAGCUUGCAAUGUAUUUAGUUA
pre-steady-state target cleavage rate [1]: 0.0755 ± 0.013 | pre-steady-state target cleavage rate [2]: 0.0121 ± 0.0029

UCCUGGAUGUCGUUGCAUAGUAAUUAGUUA
pre-steady-state target cleavage rate [1]: 0.116 ± 0.022 | pre-steady-state target cleavage rate [2]: 0.00563 ± 0.002

UCCUGGAUCAGCAAGCAUAGUAUUUAGUAA
pre-steady-state target cleavage rate [1]: 0.196 ± 0.016 | pre-steady-state target cleavage rate [2]: 0.00292 ± 0.0028

UCCUGCUACAGCUUGCAUAGUCAUUUAGUUA
pre-steady-state target cleavage rate [1]: 0.0225 ± 0.0089 | pre-steady-state target cleavage rate [2]: 0.00473 ± 0.002

Source: the supplement of paper PMC10338343
